Consider eight sequences from PMC4081100, “A DNA-binding-site landscape and regulatory network analysis for NAC transcription factors in Arabidopsis thaliana”.

Holding throughout (assay): universal protein binding microarray (PBM); transcription factors of Arabidopsis thaliana; high values mean tight binding
One experiment has as its target T1, GST-ANAC092(1-176) (Arabidopsis thaliana, UniProt Q9FKA0 1-176).
T1 sequence: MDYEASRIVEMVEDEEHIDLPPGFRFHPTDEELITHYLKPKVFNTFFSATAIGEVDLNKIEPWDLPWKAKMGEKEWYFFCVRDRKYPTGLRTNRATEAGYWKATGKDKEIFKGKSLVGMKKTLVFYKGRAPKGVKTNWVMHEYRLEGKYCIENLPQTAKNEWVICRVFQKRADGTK
The settings on record: protein: recombinant; tags: GST; chain copies: 2; dsDNA, one strand shown. In outline:
(§1)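 Binding is expressed as the normalised enrichment score (E-score). Proteins carrying a GST tag, whether NAC-domain, full-length or DNA-binding-domain forms, were induced in cells, and zinc acetate was added for zinc-finger proteins. After purification on glutathione–Sepharose 4B and quantification by A280 or anti-GST western blot, each was applied in duplicate at 200 to 500 nM final to custom all-10-mer Agilent 4 × 180K arrays made double-stranded by primer extension. Gapped and ungapped 8-mers were scored.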

The target of the next experiment is T2, GST-ANAC019 NAC domain (Arabidopsis thaliana, UniProt Q9C932 14-162).
T2 sequence: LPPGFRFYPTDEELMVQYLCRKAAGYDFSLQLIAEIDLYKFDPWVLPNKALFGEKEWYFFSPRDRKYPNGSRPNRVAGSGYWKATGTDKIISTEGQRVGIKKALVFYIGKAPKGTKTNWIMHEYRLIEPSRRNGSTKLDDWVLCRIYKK
The settings on record: protein: recombinant; tags: GST; chain copies: 2; dsDNA, one strand shown. The procedure, abridged:
as §1

For another experiment, the target named is T3, GST-ANAC055(1-171) (Arabidopsis thaliana, UniProt Q9LDY8 1-171).
T3 sequence: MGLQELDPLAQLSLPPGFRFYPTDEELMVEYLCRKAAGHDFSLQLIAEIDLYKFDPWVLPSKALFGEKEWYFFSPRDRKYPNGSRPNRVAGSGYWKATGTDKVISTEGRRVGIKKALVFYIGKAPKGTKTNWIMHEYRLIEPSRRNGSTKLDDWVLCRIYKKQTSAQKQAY
The conditions noted are these: protein: recombinant; tags: GST; chain copies: 2; dsDNA, one strand shown. The procedure, abridged:
as §1

For a further experiment, the target named is T4, GST-ATAF1 NAC domain (Arabidopsis thaliana, UniProt Q39013 7-158).
T4 sequence: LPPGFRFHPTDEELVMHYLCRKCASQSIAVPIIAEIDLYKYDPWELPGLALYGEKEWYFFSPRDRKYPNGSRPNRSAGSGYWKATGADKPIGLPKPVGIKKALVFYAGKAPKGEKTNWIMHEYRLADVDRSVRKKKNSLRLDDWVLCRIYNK
The conditions noted are these: protein: recombinant; tags: GST; chain copies: 2; dsDNA, one strand shown. In outline: as §1

Experiment [1] has as its target T5, GST-ANAC092(1-285) full length (Arabidopsis thaliana, UniProt Q9FKA0 1-285).
T5 sequence: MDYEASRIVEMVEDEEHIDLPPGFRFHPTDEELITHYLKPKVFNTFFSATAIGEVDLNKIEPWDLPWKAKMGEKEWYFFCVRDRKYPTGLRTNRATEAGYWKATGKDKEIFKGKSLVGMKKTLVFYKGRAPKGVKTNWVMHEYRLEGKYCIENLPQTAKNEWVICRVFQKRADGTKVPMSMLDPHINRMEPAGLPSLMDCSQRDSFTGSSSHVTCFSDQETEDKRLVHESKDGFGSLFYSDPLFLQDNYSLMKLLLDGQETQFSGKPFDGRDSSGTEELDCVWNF
The settings on record: protein: recombinant; tags: GST; chain copies: 2; dsDNA, one strand shown. In outline: as §1

A further experiment has as its target T6, GST-NAP(1-166) (Arabidopsis thaliana, UniProt O49255 1-166).
T6 sequence: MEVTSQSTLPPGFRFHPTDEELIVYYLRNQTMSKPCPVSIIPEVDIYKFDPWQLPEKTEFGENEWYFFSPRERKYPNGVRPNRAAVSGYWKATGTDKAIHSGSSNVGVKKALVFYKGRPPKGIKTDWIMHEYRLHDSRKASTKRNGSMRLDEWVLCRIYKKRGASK
The conditions noted are these: protein: recombinant; tags: GST; chain copies: 2; dsDNA, one strand shown. The procedure, abridged: as §1

The next experiment concerns the target T7, GST-NST2(1-184) (Arabidopsis thaliana, UniProt Q9M274 1-184).
T7 sequence: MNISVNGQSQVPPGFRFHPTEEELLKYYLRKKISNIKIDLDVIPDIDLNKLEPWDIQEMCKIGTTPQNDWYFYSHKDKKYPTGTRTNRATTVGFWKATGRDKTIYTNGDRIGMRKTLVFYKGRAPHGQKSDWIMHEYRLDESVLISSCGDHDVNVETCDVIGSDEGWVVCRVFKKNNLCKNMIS
The settings on record: protein: recombinant; tags: GST; chain copies: 2; dsDNA, one strand shown. In outline:
as §1

Another experiment deals with T8, GST-NTL8 NAC domain (Arabidopsis thaliana, UniProt Q9XIN7 14-156).
T8 sequence: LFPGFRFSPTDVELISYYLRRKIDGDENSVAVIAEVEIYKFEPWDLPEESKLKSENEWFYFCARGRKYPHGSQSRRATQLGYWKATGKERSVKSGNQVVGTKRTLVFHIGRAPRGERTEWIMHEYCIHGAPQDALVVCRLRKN
The settings on record: protein: recombinant; tags: GST; chain copies: 2; dsDNA, one strand shown. In outline: as §1

The next experiment concerns the target T9, GST-SND1(1-203) (Arabidopsis thaliana, UniProt Q9LPI7 1-203).
T9 sequence: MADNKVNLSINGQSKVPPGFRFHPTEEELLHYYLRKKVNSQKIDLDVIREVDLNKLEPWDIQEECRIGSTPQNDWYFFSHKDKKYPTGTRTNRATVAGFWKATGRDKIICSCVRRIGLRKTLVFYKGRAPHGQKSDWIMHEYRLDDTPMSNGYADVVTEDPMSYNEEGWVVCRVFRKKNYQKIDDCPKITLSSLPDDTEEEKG
The conditions noted are these: protein: recombinant; tags: GST; chain copies: 2; dsDNA, one strand shown. In outline: as §1

The target of a further experiment is T10, GST-VND3 NAC domain (Arabidopsis thaliana, UniProt Q9FH59 12-162).
T10 sequence: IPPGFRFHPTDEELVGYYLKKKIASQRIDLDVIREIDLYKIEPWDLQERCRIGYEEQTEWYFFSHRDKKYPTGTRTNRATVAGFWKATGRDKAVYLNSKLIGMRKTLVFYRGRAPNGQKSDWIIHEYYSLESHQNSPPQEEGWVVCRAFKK
The conditions noted are these: protein: recombinant; tags: GST; chain copies: 2; dsDNA, one strand shown. The procedure, abridged:
as §1

In another experiment the target is T11, GST-VND7 NAC domain (Arabidopsis thaliana, UniProt Q9C8W9 9-158).
T11 sequence: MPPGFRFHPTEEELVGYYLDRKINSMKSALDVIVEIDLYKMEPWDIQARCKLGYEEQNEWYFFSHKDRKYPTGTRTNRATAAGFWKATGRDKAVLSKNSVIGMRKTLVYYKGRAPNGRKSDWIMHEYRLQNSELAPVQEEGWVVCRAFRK
The settings on record: protein: recombinant; tags: GST; chain copies: 2; dsDNA, one strand shown. The procedure, abridged: as §1

A further experiment concerns the target GST-NTL6(1-168) (Arabidopsis thaliana, UniProt Q9SCK6 1-168). The settings on record: protein: recombinant; tags: GST; chain copies: 2; dsDNA, one strand shown. The procedure, abridged:
as §1

A further experiment addresses GST-WRKY1(266-371) (Arabidopsis thaliana, UniProt Q9SI37 266-371). The conditions noted are these: protein: recombinant; tags: GST; dsDNA, one strand shown. In outline: as §1

GST-WRKY1(266-371), sequence (Q9SI37 266-371): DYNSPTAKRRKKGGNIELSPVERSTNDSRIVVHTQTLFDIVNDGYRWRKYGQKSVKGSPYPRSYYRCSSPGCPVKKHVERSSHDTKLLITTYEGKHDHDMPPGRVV
GST-NTL6(1-168), sequence (Q9SCK6 1-168): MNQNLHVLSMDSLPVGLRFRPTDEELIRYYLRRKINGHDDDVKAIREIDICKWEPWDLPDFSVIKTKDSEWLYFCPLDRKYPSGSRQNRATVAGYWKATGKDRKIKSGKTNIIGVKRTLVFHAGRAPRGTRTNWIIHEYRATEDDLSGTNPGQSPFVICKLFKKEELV

Consider ACGCAAAC, for which the binding signal with GST-ANAC092(1-176) came to 0.459 E-score; with GST-ANAC019 NAC domain, 0.391 E-score; with GST-ANAC055(1-171), 0.265 E-score; with GST-ATAF1 NAC domain, 0.258 E-score; in experiment [1], 0.471 E-score; in the experiment with GST-NAP(1-166) it was 0.368 E-score. For the same sequence, the binding signal with GST-NST2(1-184) worked out at 0.357 E-score; with GST-NTL8 NAC domain, 0.0692 E-score; in the experiment with GST-SND1(1-203), 0.431 E-score; in the experiment with GST-VND3 NAC domain, 0.378 E-score; in the experiment with GST-VND7 NAC domain, 0.314 E-score.
On to AAATACGT, for which the binding signal with GST-ANAC092(1-176) was 0.196 E-score; in the experiment with GST-ANAC019 NAC domain it was 0.226 E-score; with GST-ANAC055(1-171), 0.244 E-score; with GST-ATAF1 NAC domain, 0.346 E-score; in experiment [1], 0.35 E-score; with GST-NAP(1-166), 0.29 E-score. Also, the binding signal stood at 0.209 E-score with GST-NST2(1-184); 0.101 E-score in the experiment with GST-NTL8 NAC domain; 0.21 E-score in the experiment with GST-SND1(1-203); 0.408 E-score with GST-VND3 NAC domain; 0.263 E-score in the experiment with GST-VND7 NAC domain.
On to ATACGGCA, for which the binding signal in the experiment with GST-ANAC092(1-176) turned out to be 0.419 E-score; in the experiment with GST-ANAC019 NAC domain, 0.361 E-score; with GST-ANAC055(1-171), 0.353 E-score; with GST-ATAF1 NAC domain it was 0.365 E-score; in experiment [1], 0.433 E-score; with GST-NAP(1-166) it was 0.411 E-score. For the same sequence, the binding signal in the experiment with GST-NST2(1-184) came to 0.0642 E-score; with GST-SND1(1-203) it was 0.228 E-score; with GST-VND3 NAC domain it was 0.414 E-score; with GST-VND7 NAC domain, 0.44 E-score.
Regarding GACACGGC, the binding signal with GST-ANAC092(1-176) worked out at 0.235 E-score; with GST-ANAC019 NAC domain, 0.42 E-score; with GST-ANAC055(1-171) it was 0.351 E-score; with GST-ATAF1 NAC domain, 0.278 E-score; in experiment [1], 0.387 E-score; in the experiment with GST-NAP(1-166), 0.237 E-score. The binding signal is 0.0582 E-score with GST-NTL8 NAC domain, 0.116 E-score with GST-SND1(1-203), 0.328 E-score with GST-VND3 NAC domain and 0.348 E-score with GST-VND7 NAC domain.
For the sequence GTACGCGA, the binding signal was 0.245 E-score in the experiment with GST-ANAC092(1-176); 0.0563 E-score in the experiment with GST-ANAC055(1-171); 0.234 E-score with GST-ATAF1 NAC domain; 0.4 E-score in experiment [1]; 0.188 E-score with GST-NAP(1-166); 0.129 E-score with GST-NST2(1-184). Moreover, the binding signal in the experiment with GST-SND1(1-203) is 0.288 E-score; in the experiment with GST-VND3 NAC domain, 0.11 E-score; with GST-VND7 NAC domain, 0.133 E-score.
Consider CTTCCTTA, for which the binding signal with GST-ANAC092(1-176) is 0.158 E-score; with GST-NTL6(1-168), 0.447 E-score; with GST-ANAC019 NAC domain it was 0.0721 E-score; in [1], 0.104 E-score; in the experiment with GST-NST2(1-184), 0.151 E-score; with GST-NTL8 NAC domain it was 0.223 E-score. Also, the binding signal with GST-SND1(1-203) amounted to 0.21 E-score; in the experiment with GST-VND3 NAC domain, 0.0785 E-score; in the experiment with GST-WRKY1(266-371) it was 0.0845 E-score.
Consider ATGGCGTA, for which the binding signal with GST-ANAC092(1-176) was 0.393 E-score; in the experiment with GST-ATAF1 NAC domain, 0.185 E-score; in experiment [1], 0.426 E-score; with GST-NAP(1-166), 0.184 E-score; in the experiment with GST-NST2(1-184) it was 0.299 E-score; in the experiment with GST-SND1(1-203) it was 0.452 E-score. The binding signal with GST-VND3 NAC domain was 0.149 E-score; with GST-VND7 NAC domain, 0.192 E-score.
On to AATGCGTA, for which the binding signal is 0.371 E-score with GST-ANAC092(1-176); 0.0991 E-score with GST-ANAC055(1-171); 0.142 E-score with GST-ATAF1 NAC domain; 0.387 E-score in [1]; 0.183 E-score in the experiment with GST-NAP(1-166); 0.212 E-score with GST-NST2(1-184). Further, the binding signal in the experiment with GST-SND1(1-203) amounted to 0.414 E-score; with GST-VND3 NAC domain it was 0.148 E-score; with GST-VND7 NAC domain it was 0.118 E-score.
